# Screens from PubChem BioAssay.
# HSF1 inh – HSF1 inhibitors in luciferase reporter cells, primary screen, cell-based, NIH3T3, luminescence. AID 2098, 2009. 0.77% of 300,000 active. NIH3T3-HGL HSE-luciferase, MG132-induced, luminescence 8 h; active compounds read low. activity change, negative = inhibition, % at 7.5 µM (by protocol);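 active = more than half of replicate wells show activity change below -50%, luminescence cut by over half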;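 also: luciferase reports HSF-1 transcriptional activity via heat shock element; 0% = median of DMSO wells and -100% = zero luminescence signal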
# TROY signal inh – inhibitors of TROY-driven NF-kB signaling, primary screen, Q293 LMP1-TROYcd cells, NF-kB luciferase, uHTS; inhibition, % at 10 µM; Q293 LMP1-TROYcd NF-kB luciferase reporter, 4 h; 0.98% of 360,000 active; AID 1347056, 2019;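 active = compounds whose plate-normalised and pattern-corrected inhibition of the luciferase reporter signal at the single screening dose is 50% or more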
# EBV LMP1 NFkB – EBV LMP1-driven NF-kappaB luciferase reporter inhibitors, primary screen, cell-based, luminescence, single point; 0.69% of 350,000 active; AID 504558, 2011; inhibition, % at 12.5 µM; LMP1-induced NF-kappaB luciferase reporter cells; in the data active = inhibition above about 41%;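 also: 0% = neutral control wells and 100% = reference inhibitor control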
# HSP90 refold inh – HSP90 inhibitors, primary screen, cell lysate, luminescence. Heat shock protein HSP 90 (rabbit reticulocyte lysate; luciferase refolding). Rabbit reticulocyte lysate, luciferase refolding luminescence, 3 h. inhibition, % at 5.6 µM. 0.91% of 290,000 active. AID 1789, 2009;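 active = inhibition above the screen-wide mean plus 3 SD, computed separately per campaign, cut at about 16% in these data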;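 also: 0% = DMSO wells and 100% = 60 µM geldanamycin wells; inhibitors lower the luminescence because luciferase stays unfolded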
# HSF1 activator – HSF-1 activators, primary screen, NIH3T3-HGL cells, MG132 stress, luminescence, single point; NIH3T3-HGL HSF-1 luciferase reporter, 8 h; 100% = twice DMSO control signal; activation, % at 9 µM; 1.7% of 300,000 active;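 active = mean replicate activation of at least 50% with a set share of replicates each reaching 50%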;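 also: 0% = median of the neutral control wells and 100% = twice that signal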
# TWEAK Fn14 block – inhibitors of TWEAK-Fn14 signaling, primary screen, luciferase reporter cells, uHTS; inhibition, % at 10 µM; TWEAK-stimulated Fn14 reporter cells, luciferase luminescence, 8 h; 2% of 360,000 active; in the data active = inhibition above about 50%
# The depositor's hits bear a star; ? = inconclusive; · = no result given; ! = a repeat was not active. In the library only some 4.7% were active in any assay of this set; here they are far more common.
SMILES,HSF1 inh,TROY signal inh,EBV LMP1 NFkB,HSP90 refold inh,HSF1 activator,TWEAK Fn14 block
CCOC(=O)C(C(C)=O)c1c(Br)c(O)c(O)c2c(C(=O)c3ccc(C)cc3)coc12 (stereo not given),5,11,-6,3,7,76*
Cc1cc2cc(CNC(=S)NCc3ccccc3)ccc2n1C,-12,3,1,1,-10,11
CN1C2=CC=CC=CC2=[N+](C)C12C([N+](=O)[O-])=CC(=[N+]([O-])[O-])C=C2[N+](=O)[O-] (stereo not given),0,-20,-50,-3,2,61*
CCc1nc2ccc(C(=O)NCc3ccccc3OC)cn2c1N(CC)Cc1cccc(Br)c1,·,19,·,·,·,18
CC1CCN(C2=NC(=O)/C(=C/c3cn(-c4ccccc4)nc3-c3cccc(S(=O)(=O)N(C)C)c3)S2)CC1,13,·,-2,1,21,76*
Cc1ccnc(Nc2nc(-c3sc(C)nc3C)cs2)c1,2,37,-27,·,30,84*
Cn1c(=O)c2cc(NC(=S)NC3CCCCC3)ccc2n1Cc1ccc(Cl)cc1,·,15,·,·,·,22
O=C(CC[C@H]1O[C@@H](n2ccc(=O)[nH]c2=O)[C@H](O)[C@@H]1O)N[C@H](Cc1ccccc1)C(=O)NCc1ccc2c(c1)OCO2,·,18,·,·,·,-11
Cc1c(NC(=O)CSc2nnc3c4ccccc4n(CCc4ccccc4)c3n2)c(=O)n(-c2ccccc2)n1C,66,6,14,-4,88*,-30
COC(=O)c1c(-c2ccc(Br)cc2)csc1NC(=O)Cc1ccc(OC)c(OC)c1,6,-18,19,3,6,32
Cc1ccc(-n2cnc3c(=O)[nH]cnc32)cc1,·,-32,-3,·,·,4
Cc1ccc(S(=O)(=O)N2C[C@]3(O)C[C@@H]4C(=O)N(c5ccccc5)C(=O)[C@@H]4C[C@]3(OC(=O)NC3CCCC3)C2)cc1,·,0,-13,·,·,-38
O=c1c2ccccc2nc(SCc2cn3ccsc3n2)n1-c1ccccc1,39,1,7,2,65*,6
CCNC1=C(Cl)C(=O)c2ccccc2C1=O,15,-30,0,6,26,12
O=C(Nc1ccc2c(c1)OCO2)C1Cc2c(-c3ccc4c(c3)OCO4)ccnc2O1 (stereo not given),·,38,·,·,·,23
CC(=Nc1ccc(C)cc1)c1sc2ccccc2c1O,20,21,-23,-1,31,37
O=C1CCC2c3[nH]c4ccccc4c3CCN12 (stereo not given),·,-13,1,·,·,-7
Cc1ccc(O)c(NC(=O)c2noc(C(C)C)c2[N+](=O)[O-])c1,55,-13,-10,-4,73*,-6
Cc1c(C(=O)NCc2ccc3c(c2)OCCO3)sc(=O)n1Cc1cccc(C(F)(F)F)c1,·,20,·,·,·,18
CCOC(=O)C1(C)CCCN1C(=O)c1ccccc1F (stereo not given),·,7,·,·,·,-24
Nc1[nH]c(C(=O)c2ccccc2)c(-c2ccc(F)cc2)c1C(=O)NCc1ccccc1,·,14,·,·,·,7
COc1ccc(C2CC3(O)CC(C#N)(C(=O)N3)C2(C#N)C#N)cc1 (stereo not given),11,82*,-4,2,13,91*
c1ccc(-c2nc(C3CCCCC3)no2)cc1,0,-47,-33,4,9,-1
O=C(Nc1ccc2c(c1)OCCO2)c1ccc(Br)cc1,19,-24,-28,8,44,20
Nc1ncnc(N2CCc3ccccc32)c1[N+](=O)[O-],?,61*,65*,-1,-50,84*
SMILES,HSF1 inh,TROY signal inh,EBV LMP1 NFkB,HSP90 refold inh,HSF1 activator,TWEAK Fn14 block
CCCNC(=O)c1ccc(CN2CCc3ccccc3C2)cc1,-4,4,0,-4,-8,-17
Cc1cccc(NC(=O)CCS(=O)(=O)c2ccc3nc(C)sc3c2)c1,·,-14,·,·,·,9
Cc1cc(C)cc(OCC(=O)NCC2CCCO2)c1 (stereo not given),-45,73*,20,2,-46,89*
Cc1noc(C)c1CSCC(=O)Nc1ccc(S(=O)(=O)C(F)F)cc1,-58*,-3,6,·,-69,-9
O=C(Nc1ccc2c(c1)OCCO2)c1ccc2nccnc2c1,-6,-32,8,14,23,70*
COc1cc(/C=C(\C#N)c2nc3ccccc3[nH]2)ccc1Oc1ccc([N+](=O)[O-])cn1,28,52*,2,1,62*,0
COc1ccc(-c2ccc3[nH]c4c(c3c2)CCN2C(=O)[C@@H]([C@H](C)O)[C@@H](N(C)C(=O)Nc3ccc(F)cc3)C[C@@H]42)cc1,·,-3,-5,·,·,24
O=C(Nc1ccc2c(c1)OCCO2)C1CCCN(S(=O)(=O)Cc2ccccc2)C1 (stereo not given),-18,24,3,2,-33,54*
CC(C)(C)c1ccc(NC(=O)N2CCN(c3ccc([N+](=O)[O-])cn3)CC2)cc1,-7,28,4,2,-10,59*
CC(C)n1cc(CN2CCCC(CNS(=O)(=O)c3cccc4cccnc34)C2)cn1 (stereo not given),-66*,12,-7,-4,-71,4
O=c1cc(-c2ccc3c(c2)OCO3)oc2ccccc12,22,-66,-39,5,26,-22
CC(/C=N/NC(=O)c1cccc(F)c1)=C\c1ccccc1,57,-30,-34,11,83*,22
c1cc(-c2cnc3cccnn23)c2cccnc2c1,·,36,·,·,·,61*
COc1ccccc1N1CCN(CCCCN2C(=O)C3CCCN3C2=O)CC1 (stereo not given),·,15,1,·,·,-4
COc1ccc(-c2sc3ccccc3c2-c2cc(OC)ccc2C=O)cc1,·,-7,·,·,·,23
CCOC(=O)C1=C(COCCN)NC(C)=C(C(=O)OC)C1c1ccccc1Cl (stereo not given),4,66*!,-4,·,0,3
CCOC(=O)c1c(NC(=O)/C=C/C(=O)O)sc(C)c1-c1ccc(C(C)(C)C)cc1,23,90*,-31,-2,33,98*
COc1cc(Cn2c3ccc(NC(=O)CC(C)C(F)(F)F)cc3c(=O)n2C)ccc1F (stereo not given),·,-9,·,·,·,-3
Cn1nccc1-c1ccc(C(=O)NCc2ccco2)c2occc12,·,-63,·,·,·,36
O=C(Cn1nc(-c2ccccc2)ccc1=O)N1CCCCC1,-79*,-7,5,2,-82,8
CC1(C(=O)NS(=O)(=O)c2cccs2)CCN1C(=O)c1ccccc1 (stereo not given),·,-1,·,·,·,-1
CCCC(=O)Nc1ccc(Sc2ccc([N+](=O)[O-])cc2)cc1,7,42,4,0,10,0
